Compound activity: PubChem BioAssay, National Center for Advancing Translational Sciences (NCATS)
The list is not random: actives were taken first. Their share in the collection is about 18%.
TDP1 cell CPT: growth inhibition of DT40 Tdp1-/-;hTDP1 cells with camptothecin (screen for TDP1 inhibitors); chicken DT40 Tdp1-/-;hTDP1 cells + 20 nM CPT, ATP luminescence, 48 h; AID 686979; 420,000 compounds, 12% hits; Potency, µM (top dose mostly 46.2 µM), without a hit: top-dose activity change, negative = growth inhibition, hits mostly inhibitors; note: potency is the fitted concentration of half-maximal effect; nearly all actives have a fitted effect of over 55% in size
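Chicken DT40 Tdp1-/- cells stably complemented with human TDP1 were seeded at 400 cells/well in medium containing 20 nM camptothecin, exposed to pin-transferred compounds, and grown at 37 °C for at least 48 hr. Viability was read as ATP luminescence.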
IL-1B inflam inh: inflammasome signaling inhibition, IL-1 beta readout; THP-1 LPS/ATP IL-1B secretion, AlphaLISA, 16 h; active compounds read low; activity change, % at 57.5 µM; 360,000 compounds, 4.7% hits; in the data active = activity change below about -50%; inconclusive = mostly about -30% to -49%
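Secreted IL-1B measured by AlphaLISA bead assay after 16 h compound exposure of THP-1 cells; compounds (final up to 57.5 uM) added 1 h before LPS (250 ng/mL) and ATP (1.25 mM) stimulation; lower signal means less secretion.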
Six1-Eya2 inh: inhibitors of human Six1/Eya2 interaction. Q15475+O00167. AlphaScreen GST-Six1/His-Eya2 binding, biochemical; active compounds read low. activity change, % (test concentration not listed). 360,000 compounds, 0.56% hits. AID 651725; in the data active = activity change below about -65%; inconclusive = mostly about -30% to -63%
Target sequence (O00167 whole entry, looked up): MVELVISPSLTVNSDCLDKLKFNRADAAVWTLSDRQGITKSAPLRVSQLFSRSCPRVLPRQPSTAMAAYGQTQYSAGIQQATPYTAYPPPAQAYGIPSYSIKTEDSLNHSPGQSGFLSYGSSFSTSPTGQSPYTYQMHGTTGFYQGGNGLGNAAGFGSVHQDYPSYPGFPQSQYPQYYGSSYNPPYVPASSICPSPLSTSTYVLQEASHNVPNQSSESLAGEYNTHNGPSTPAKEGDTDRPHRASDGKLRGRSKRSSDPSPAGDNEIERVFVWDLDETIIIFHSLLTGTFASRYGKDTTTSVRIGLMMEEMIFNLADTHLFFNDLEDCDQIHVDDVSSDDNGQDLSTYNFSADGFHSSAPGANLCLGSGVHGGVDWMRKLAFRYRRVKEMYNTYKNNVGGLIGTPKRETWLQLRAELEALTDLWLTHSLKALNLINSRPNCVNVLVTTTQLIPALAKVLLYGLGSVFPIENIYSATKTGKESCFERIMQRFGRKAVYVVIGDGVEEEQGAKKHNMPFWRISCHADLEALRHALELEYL
Target sequence (Q15475 whole entry, looked up): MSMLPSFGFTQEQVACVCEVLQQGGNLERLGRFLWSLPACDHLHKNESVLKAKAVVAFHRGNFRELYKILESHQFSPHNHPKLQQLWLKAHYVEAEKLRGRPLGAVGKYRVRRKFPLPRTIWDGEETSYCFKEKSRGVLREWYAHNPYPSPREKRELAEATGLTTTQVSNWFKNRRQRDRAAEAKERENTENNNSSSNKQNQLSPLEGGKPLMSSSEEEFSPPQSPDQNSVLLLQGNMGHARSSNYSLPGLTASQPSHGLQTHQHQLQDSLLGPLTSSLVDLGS
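Homogeneous AlphaScreen proximity assay pairing GST-Six1 with His-tagged Eya2 (added as 5X mix: 250 nM and 500 nM) in 50 mM Tris pH 8.0, 300 mM NaCl, 1 mM TCEP. Glutathione donor and nickel acceptor beads; 1 h, 37 °C, dark.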
CtBP-E1A blk: blocks the CtBP interaction with E1A; AlphaScreen GST-E1A/His-CtBP binding, 1536-well; active compounds read low; activity change, % (concentration not given with the values); 340,000 compounds, 0.49% hits; AID 651724; in the data active = activity change below about -65%; inconclusive = mostly about -30% to -63%
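GST-E1A and His-tagged CtBP (125 nM each as 5X stock) were preincubated with pin-transferred compound for 2 h at 37 °C in the dark, then glutathione donor and nickel acceptor beads were added for 1 h before AlphaScreen reading.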
TDP1 cell noCPT: qHTS for Inhibitors of human tyrosyl-DNA phosphodiesterase 1 (TDP1): qHTS in cells in absence of CPT; DT40 Tdp1-/- hTDP1 cells, no CPT, ATP luminescence, 48 h; Potency, µM (top dose mostly 46.2 µM), without a hit: at the top dose activity change, negative = growth inhibition, hits mostly inhibitors; 420,000 compounds, 15% hits; AID 686978, 2013; note: potency is the fitted concentration of half-maximal effect; nearly all actives have a fitted effect of over 55% in size
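DT40 Tdp1-/-;hTDP1 cells, no CPT (DMSO vehicle only), 400 cells/well; compounds pin-transferred; ≥48 hr, 37 °C; CellTiter-Glo 30 min RT dark, luminescence read.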
TDP1 block: blocks human tyrosyl-DNA phosphodiesterase 1; recombinant TDP1, AlphaScreen DNA substrate cleavage; Potency, µM (titrated, usually from 130 µM), for the others: at the top dose activity change, negative = inhibition, usual class: inhibitors; 350,000 compounds, 0.28% hits; AID 485290; note: potency is the fitted concentration of half-maximal effect; nearly all actives have a fitted effect of over 40% in size
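Compounds were preincubated with Tdp1 (1 nM final) for 15 min at room temperature before substrate (15 nM final) started a 5 min reaction; beads (10 ug/ml final) were then added for 10 min before AlphaScreen detection.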
Active calls of the source: *; ? = inconclusive; . = not tested or not shown. Unless noted, calls come from the whole dose curve; as a rule, active = well fitted curve in the direction sought with a large enough effect; inconclusive = small, poorly fitted or top-dose-only effect, or another doubt; inactive = no such curve, though single readings can be large; an effect the other way counts as inactive or inconclusive. % is set by controls: 0 for no effect and ±100 for the full control effect.

SMILES	TDP1 cell CPT	IL-1B inflam inh	Six1-Eya2 inh	CtBP-E1A blk	TDP1 cell noCPT	TDP1 block
Cc1ccc(-c2cc(C(=O)N3CCN(c4ccc(O)cc4)CC3)c3ccccc3n2)cc1	?	-23.7	?	.	?	8.7%
COc1ccc(NC(=O)c2cc(-c3ccccc3)nc3c2c(C)nn3-c2ccccc2)c(OC)c1	?	5.1	0.3	-2.8	?	1.9%
Cc1ccccc1-c1nn(-c2ccccc2)cc1C(=O)NCC(c1ccco1)N1CCCC1 (configuration not stated)	20.6µM*	?	-4.5	-6.4	18.4µM*	3.4%
OC(CNCc1ccc(F)cc1)(c1ccc(F)cc1)c1ccc(F)cc1	23.1µM*	-54.7*	11.4	17.3	?	1.0%
Cc1c(NC(=O)Nc2ccccc2C(F)(F)F)sc2nc3n(c(=O)c12)CCC(C)CC3 (configuration not stated)	20.6µM*	.	.	.	13µM*	0.0%
O=C(C[C@@H]1C/C=C\C[C@H](Cc2ccc(F)cc2)C(=O)OCCNC1=O)N[C@H](CO)Cc1ccccc1	?	18.5	13.5	-14.1	16.4µM*	1.4%
Cc1ccc(S/C=C\C(=O)c2ccccc2)cc1	20.6µM*	-103.3*	-18.9	-7.2	20.6µM*	-2.0%
CCN(CC(=O)NC1CCS(=O)(=O)C1)S(=O)(=O)c1ccc(Cl)cc1C(F)(F)F (configuration not stated)	-13.8%	6.4	-1.8	-0.5	-12.5%	2.3%
CC(C)OCCCNc1nc(-c2ccccc2)nc2ccccc12	?	0.5	6.4	.	14.6µM*	-2.9%
Cc1ccc(CNC(=O)C(CC(C)C)N2Cc3ccccc3C2=O)cc1 (configuration not stated)	?	.	.	.	?	-1.2%
Cn1cc(CNC(=O)c2sc3cccc(Cl)c3c2Cl)cn1	-29.6%	23.2	0.5	0.9	-16.3%	2.5%
COc1ccc(-n2nc(C(=O)N3CCCC(C)C3)c3c4ccccc4n(C)c3c2=O)cc1Cl (configuration not stated)	16.4µM*	.	.	.	-97.1%	0.0%
Brc1ccc(C2=Nn3c(nnc3-c3n[nH]c4c3CCC4)SC2)cc1	0.92µM*	-15.6	-3.1	-15.3	0.92µM*	11.6%
Oc1ccc(-c2nc3ccccc3s2)cc1	?	13.6	1.8	3.5	-16.0%	0.0%
Cn1c(=O)cc(Nc2ccccc2)[nH]c1=O	-16.2%	28.2	-6.3	3.3	-17.6%	.
Cc1nnc(SCCn2c(N(C)Cc3ccccc3)nc3c2c(=O)n(C)c(=O)n3C)s1	?	6.8	-1.0	3.0	11.2µM*	.
CCc1cc(CNC(=O)CC2C(=O)NCCN2Cc2ccc(-c3ccccc3)cc2)on1 (configuration not stated)	-13.9%	11.3	-8.0	-9.2	?	4.9%
O=C(NCCc1ccncc1)Nc1ccccc1Cl	0.3%	-0.5	1.7	4.1	-12.0%	4.4%
COC(=O)C(COC(=O)c1c(F)cccc1F)NC(=O)c1c(F)cccc1F (configuration not stated)	?	-10.6	5.3	.	?	.
Cc1ccc(C(=O)OCCOc2cccc(Cl)c2)cc1S(=O)(=O)N1CCOCC1	?	1.9	1.9	0.8	?	-3.3%
CC(=O)c1ccccc1OCCCOc1cccc2cccnc12	23.1µM*	15.0	0.7	.	23.1µM*	.
COc1cccc(C(=O)NC(=S)N2c3ccccc3CC2C)c1OC (configuration not stated)	-1.1%	4.6	-5.3	-16.5	?	10.5%
COc1ccc(C)cc1NC(=O)c1ccc(NS(=O)(=O)c2c(C)noc2C)cc1	6.8%	1.1	-5.0	1.7	?	6.4%
CC(NC(=O)c1ccc2c(c1)N(Cc1ccc(Cl)cc1)C(=O)c1ccccc1S2(=O)=O)c1ccccc1 (configuration not stated)	-25.9%	.	.	.	-19.5%	1.2%
CCOC(=O)c1cccc(NC(=O)CCCn2c(=O)c3cccn3c3cccnc32)c1	?	-8.9	-1.1	-7.6	-21.0%	4.8%
SMILES	TDP1 cell CPT	IL-1B inflam inh	Six1-Eya2 inh	CtBP-E1A blk	TDP1 cell noCPT	TDP1 block
COc1ccc(NC(=O)c2oc3ccccc3c2NC(=O)c2cc(=O)c3c(C)cc(C)cc3o2)cc1	?	.	.	.	2.91µM*	2.5%
COC(=O)c1ccc(NC(=O)CN(C)Cc2cccc(F)c2)cc1	-18.9%	-105.4*	-0.8	-2.5	13µM*	-2.6%
Cc1cccc(C(=O)O/N=C2\CCCc3ccccc32)c1	-8.2%	11.7	17.7	30.3	?	-7.8%
C=C1C(=O)CC2=C1[C@](Cc1ccc(F)cc1)(C(=O)OC)N(C(=O)c1ccccc1)C2	18.4µM*	-6.1	7.5	3.7	20.6µM*	.
C=CCn1c(SCC(=O)c2c(N)n(CCC)c(=O)n(C)c2=O)nc2sc(CC)cc2c1=O	6.51µM*	0.0	-2.0	-0.9	5.8µM*	0.9%
COc1ccc(Cn2nnnc2CN(Cc2cc3cc(C)ccc3[nH]c2=O)C2CCCC2)cc1	11.6µM*	-61.2*	1.4	2.6	11.2µM*	6.2%
O=C(Nc1ccc(S(=O)(=O)N2CCOCC2)cc1)c1ccc([N+](=O)[O-])cc1Cl	?	0.0	-4.4	-13.8	?	4.5%
Cc1cccc(OCC(=O)N(Cc2ccco2)C2CCS(=O)(=O)C2)c1 (configuration not stated)	0.5%	11.4	20.8	23.0	-10.2%	.
COc1ccc(C(=O)Nc2ncccc2C)cc1S(=O)(=O)N1CCOCC1	0.7%	18.5	-1.0	9.7	-2.3%	7.5%
COc1ccccc1-n1cc([C@@H]2C[C@H]3CN(c4ccccc4)C(=O)[C@]34CCCN24)cn1	-6.9%	-78.4*	-8.7	0.6	2.7%	5.6%
CCc1nc2ccc(C(=O)N(C)C(C)C)cn2c1N(CC)Cc1cccc(Br)c1	?	-7.8	3.3	-0.7	14.6µM*	.
Cc1sc2nc(SCC(=O)N(CCO)CCO)n(C3CCCCC3)c(=O)c2c1C	-9.1%	?	2.7	4.3	-24.2%	1.0%
CCNC(=O)c1ccc(-n2c(-c3ccccc3)cc3c2CCCCC3)cc1	?	.	.	.	?	-1.3%
COc1cc(C(=O)N/N=C(\Cc2ncc[nH]2)c2ccccc2)cc(OC)c1OC	2.06µM*	69.4	-3.2	6.1	5.17µM*	2.7%
Nc1c2c(nc3ccc(Br)cc13)N(c1ccccc1)CC2	?	-21.2	-7.9	-0.5	?	.
CCCC(=O)C1=C(c2ccc(C)cc2)N(C(=O)CCC)n2cnnc2S1	?	.	.	.	16.4µM*	0.0%
Cc1cccc(-c2nc3ccccc3c(=O)[nH]2)c1	4.4%	0.0	-0.1	0.7	-22.9%	.
COc1ccc(-c2ccc3c(c2)[C@@H]2C[C@H](N(C)C(=O)C(C)(C)C)[C@H]([C@H](C)O)C(=O)N2CC3)cc1	?	-8.1	-0.3	-3.8	?	.
CN(CC(=O)Nc1ccc(S(=O)(=O)N2CCCC2)cc1)Cc1ccc(Cl)cc1	16.4µM*	0.0	-14.2	-1.7	?	5.6%
Clc1ccc(C2=Nn3c(nnc3-c3n[nH]c4c3CCC4)SC2)cc1	4.11µM*	-4.6	0.0	?	2.91µM*	6.1%
